Consider 40 compounds from PubChem BioAssay.

Values without a mark were called inactive. Calls of active or inactive are those of the source. No stated cut-off is given here; in the data, active means inhibition above about 42%; inactive means the rest.

Sequence of Nuclear receptor subfamily 5 group A member 2 (Homo sapiens) (O00482 whole entry, looked up): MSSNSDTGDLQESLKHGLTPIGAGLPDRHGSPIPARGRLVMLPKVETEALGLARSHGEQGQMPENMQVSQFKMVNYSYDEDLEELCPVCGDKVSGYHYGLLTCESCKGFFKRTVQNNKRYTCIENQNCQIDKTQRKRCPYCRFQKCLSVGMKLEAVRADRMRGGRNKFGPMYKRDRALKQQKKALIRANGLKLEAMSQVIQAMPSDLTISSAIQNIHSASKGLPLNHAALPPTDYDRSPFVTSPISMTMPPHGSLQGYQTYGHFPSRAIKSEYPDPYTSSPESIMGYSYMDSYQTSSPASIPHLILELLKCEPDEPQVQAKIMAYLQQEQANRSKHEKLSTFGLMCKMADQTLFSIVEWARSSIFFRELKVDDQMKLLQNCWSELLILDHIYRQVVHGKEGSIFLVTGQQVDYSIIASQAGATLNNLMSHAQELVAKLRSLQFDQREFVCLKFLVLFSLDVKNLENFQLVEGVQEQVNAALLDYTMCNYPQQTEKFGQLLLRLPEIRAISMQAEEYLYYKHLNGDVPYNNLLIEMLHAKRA

The experiment has as its target Nuclear receptor subfamily 5 group A member 2 (Homo sapiens) (UniProt O00482). As to the kind of experiment: NR5A2 activity suppression in reporter cells – cell-based, luminescence, confirmation (AID 651613).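 Further: HEK293T cells co-transfected with LRH-1 and StAR promoter luciferase reporter; 0% = vehicle wells and 100% = parental cells lacking receptor.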 The settings on record: cell-based LRH-1 luciferase reporter, inverse agonism; at 3.6 µM; active compounds read high.
As to `Cc1ccc(/C=C2\SC(=S)N(c3c(C)n(C)n(-c4ccccc4)c3=O)C2=O)cc1`, the inhibition was 55.7% (active).
For the compound `O=C(COc1ccc2ccc(=O)oc2c1)Nc1ccc(N2CCOCC2)cc1`, the inhibition was 57.3% (active).
Take `Cc1nn(Cc2ccc(Cl)cc2)c(C)c1NC(=O)c1cc(C(C)C)on1`: the inhibition is 44.9% (active).
As for `Oc1cccc(Nc2nc(-c3ccccc3Cl)nc3ccccc23)c1`, the inhibition was 54.2% (active).
Consider `CCC(c1nnnn1-c1c(C)cccc1C)N1CCN(c2ccc(C(F)(F)F)cc2[N+](=O)[O-])CC1` (stereo not given), for which the inhibition is 18.6%.
The result for `CCC(=O)N1CCN(c2cc(NCC3CCCO3)c(F)cc2[N+](=O)[O-])CC1` (stereo not given) reads 43.8% (active).
With `O=C(NNc1ccccc1)C(=O)NNS(=O)(=O)c1ccc([N+](=O)[O-])cc1` the figure was 12.9%; with `Cc1ccc(Cn2cnc3ccccc32)cc1C`, 36.2%.
With `O=C(CN1C(=O)NC2(CCOc3ccccc32)C1=O)Nc1cccc([N+](=O)[O-])c1` (stereo not given) the figure was 58.6% (active).
In the case of `Cc1c(Cl)cccc1NC(=O)CS(=O)(=O)c1ccccc1`, the inhibition is 55.1% (active).
Regarding `NNC(=O)C(Cc1ccc(O)cc1)N1Cc2ccccc2C1=O` (stereo not given), the inhibition was 20.6%.
`CNC(=S)N/N=C/c1cn(Cc2ccc(C)cc2)c2ccccc12`: the inhibition is 46.9% (active).
As to `Cc1ccsc1CNc1ncnc2ccc(-c3c(C)noc3C)cc12`, the inhibition was 37.9%.
Take `N#Cc1c2ccc([N+](=O)[O-])cc2[n+]([O-])n1-c1ccccc1`: the inhibition was 81.5% (active).
For the compound `O=[N+]([O-])c1ccc(N2CCN(Cc3ccccc3)CC2)c2c1no[n+]2[O-]`, the inhibition was 57.3% (active).
`Cc1sc2ncnc(NCC(O)c3ccc([N+](=O)[O-])cc3)c2c1C` (stereo not given): the inhibition is 51.7% (active).
Regarding `COc1ccc(NC(=O)CSc2ncnc3[nH]ncc23)cc1`, the inhibition is 60.5% (active).
Regarding `CN(CC(=O)Nc1ccc(N2CCOCC2)cc1)CC(=O)Nc1ccc(N2CCOCC2)cc1`, the inhibition was 52.1% (active).
For `CCOc1ccc(NC(=O)Cn2cc(C(C)=O)c3ccccc32)cc1`, the inhibition is 78.3% (active).
The result for `O=C(CSc1nccc(=O)[nH]1)Nc1ccc(N2CCOCC2)cc1` reads 61.3% (active).
As for `N#CCSc1ccccc1NC(=O)CN1C(=O)C2CC=CCC2C1=O` (stereo not given), the inhibition was 58.1% (active).
Consider `CS(=O)(=O)N1CCN(c2ccc(NC(=O)CSc3nnc(-c4ccco4)o3)cc2)CC1`, for which the inhibition is 54% (active).
With `COc1cc(-c2cc(C(=O)Nc3ccncc3)c3ccccc3n2)cc(OC)c1OC`, the inhibition is 40.9%.
`COc1cc2nc(/C=C/c3cc(OC)c(OC)c(OC)c3)sc2cc1SC`: the inhibition was 45.1% (active).
As for `Cn1c(=O)n(C)c2cc(NC(=O)CCl)ccc21`, the inhibition is 73.4% (active).
For `Cn1c(=O)c2c(nc(CN3CCOCC3)n2CC(=O)c2ccccc2)n(C)c1=O`, the inhibition is -0.49%.
Consider `Cc1cc(/C=N/n2cnnc2)c(C)n1-c1ccc(OCc2ccc(Cl)cc2)cc1`, for which the inhibition was 27.8%.
Turning to `O=C(NCc1cccnc1)c1cccc2c1C(=O)N(C1CCCCC1)C2`, the inhibition is 48.5% (active).
With `Cc1cccc(NC(=O)CSc2ccc(-c3ccco3)nn2)c1C`, the inhibition is 44.6% (active).
With `O=C(N/N=C/c1ccc(Sc2ccccn2)o1)c1cccc([N+](=O)[O-])c1`, the inhibition was 44.3% (active).
The result for `Cc1cc(C)nc(NC(=O)c2ccc([N+](=O)[O-])o2)n1` reads 61.6% (active); that for `O=C(Nc1cccc(NC(=O)c2ccc([N+](=O)[O-])o2)c1)c1ccco1`, 69% (active); that for `CCCCc1c(O)nc(SCC(=O)Nc2ccc3c(c2)CCC3)[nH]c1=O`, 37.2%.
Regarding `CN(Cc1cccs1)c1nc(-c2cccnc2)nc2ccccc12`, the inhibition was 54.4% (active).
In the case of `Cc1cc(O)c(NC(=O)c2cc([N+](=O)[O-])ccc2Cl)cc1C`, the inhibition was 53.6% (active).
The result for `O=C(NNc1ccc([N+](=O)[O-])cc1[N+](=O)[O-])c1ccco1` reads 57.6% (active); that for `Cc1ccc(-n2c(SCC(=O)NCc3ccco3)nc3sc4c(c3c2=O)CC(C)(C)SC4)cc1`, 56.1% (active); that for `S=C(Nc1cccnc1)Nc1cccc2cnccc12`, 17.3%.
`O=C(COC(=O)c1ccc(Br)o1)Nc1ccc2c(c1)OCCO2`: the inhibition was 59.4% (active).
Take `Cc1cc(OCC(=O)Nc2ccc(OCc3ccccc3)cc2)nc(C(C)C)n1`: the inhibition is 48% (active).
